Rows were chosen to be rich in hits. Some 6.2% of all compounds tested hit in one or more screens of this group.
H9c2 protect – modulators protecting cardiomyocytes from myocardial damage | H9c2 cardiomyocytes, H2O2 injury protection, ATPLite, 2 h | protection from H2O2 cell death, % at 20 µM | 360,000 tested, 0.63% active;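 active means compounds giving at least 50% protection of heart cells from peroxide-induced death in the single-dose screen, raw or plate-pattern-corrected value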;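 further: 0% = DMSO wells with peroxide and 100% = DMSO wells without peroxide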
AI-2 QS mod – modulators of Vibrio harveyi AI-2 quorum sensing system; Vibrio harveyi JMH597 AI-2 luminescence/OD600 ratio, 9 h; hits give low values; strain lacks LuxN and CqsS sensors; 0 = neutral-control median; activity change, % at 7.5 µM; 300,000 tested, 0.4% active; AID 2094; in the data active means activity change below about -75%, passing the limit was not always enough; inconclusive means no clear call, values can overlap the other calls;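 further: luminescence divided by OD600 gain over 9 h not by final OD600 alone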
NTR1 ag – agonists of human neurotensin receptor NTR1; P30989; NTR1-U2OS beta-arrestin-GFP spot imaging, agonist mode; activation, % at 20 µM; 330,000 tested, 0.17% active;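 active means activation at or above 40% of the spot to cytoplasm intensity ratio, with at least 20 cells analyzed; inconclusive means wells under 20 cells, flagged as cytotoxic or low count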;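 further: 0% = DMSO without peptide and 100% = 100 nM NTR1 peptide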
NR3A LBD binder – modulates the human NR3A ligand-binding domain | NR3A LBD differential scanning fluorimetry, Tm shift; 0% = protein alone, 100% = glycine-bound protein | Tm shift relative to glycine control, % at 25 µM | 340,000 tested, 2.5% active | AID 1259313;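 active means melting temperature shift of at least 10% of the positive control shift, at one fixed dose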
AHR activator – activators of human aryl hydrocarbon receptor; 320,000 tested, 2.5% active; AHR-responsive luciferase reporter cells, luminescence; P35869; activation, % at 5 µM; AID 2796; in the data active means activation above about 47%;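 further: 0% = vehicle wells and 100% = reference agonist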
Target sequence (P35869 whole entry, looked up): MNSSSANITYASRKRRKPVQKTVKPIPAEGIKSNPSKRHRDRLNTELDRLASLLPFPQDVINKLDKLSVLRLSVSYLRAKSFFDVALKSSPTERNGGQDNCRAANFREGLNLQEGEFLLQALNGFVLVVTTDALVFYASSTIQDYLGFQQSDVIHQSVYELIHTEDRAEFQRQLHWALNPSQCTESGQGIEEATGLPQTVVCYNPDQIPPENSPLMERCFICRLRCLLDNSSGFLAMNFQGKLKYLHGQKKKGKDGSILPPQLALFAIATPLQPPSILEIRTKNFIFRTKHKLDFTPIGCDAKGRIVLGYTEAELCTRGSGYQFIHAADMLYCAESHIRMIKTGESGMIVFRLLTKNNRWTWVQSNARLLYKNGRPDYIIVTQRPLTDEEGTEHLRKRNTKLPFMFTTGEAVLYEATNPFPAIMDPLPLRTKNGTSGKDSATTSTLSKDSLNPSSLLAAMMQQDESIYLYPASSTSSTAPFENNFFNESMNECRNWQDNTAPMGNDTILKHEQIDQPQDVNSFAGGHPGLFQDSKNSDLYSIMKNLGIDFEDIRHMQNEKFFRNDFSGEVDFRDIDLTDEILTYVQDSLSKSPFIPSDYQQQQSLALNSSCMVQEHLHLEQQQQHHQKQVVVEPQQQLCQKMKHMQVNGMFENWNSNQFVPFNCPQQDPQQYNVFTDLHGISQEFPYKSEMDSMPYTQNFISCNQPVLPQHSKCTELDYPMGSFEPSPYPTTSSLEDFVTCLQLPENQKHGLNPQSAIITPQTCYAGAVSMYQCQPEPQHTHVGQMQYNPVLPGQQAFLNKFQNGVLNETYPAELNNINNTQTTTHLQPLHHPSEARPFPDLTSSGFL
Mot1-301 SUMO – blocks SUMOylation pathway, rescuing yeast Mot1-301 growth | growth rescue, % at 18.8 µM | 320,000 tested, 1% active | S. cerevisiae Mot1-301 growth rescue, ATP luminescence, 38.5C; percent above DMSO median, 100 means doubled;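 active means every valid replicate shows activation above 250% relative to neutral control wells; inactive means the rest, any valid replicate at or below 250%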;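 further: OY570 slx delta 5 strain wells were the positive control but not used for scaling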
Active calls of the source: *; ? = inconclusive; . = not tested or not shown.

SMILES | H9c2 protect | AI-2 QS mod | NTR1 ag | NR3A LBD binder | AHR activator | Mot1-301 SUMO
CCOC(=O)c1ccc(-c2ccc3ncnc(NCc4csc(C)n4)c3c2)o1 | 68.1* | . | . | . | . | .
O=C(Nc1ccccc1Cl)Nc1ccccc1Cl | -9.4 | 7.8 | 1.4 | -2.5 | 3.9 | -9.5
CN1CCN(S(=O)(=O)c2cccc(C(=O)Nc3cccc([N+](=O)[O-])c3)c2)CC1 | 4.0 | 12.5 | 0.8 | 16.9* | 1.2 | -11.4
Cc1[nH]n(C(N)=S)c(=O)c1N=Nc1ccc(S(=O)(=O)N2CCCC2)cc1 | -3.3 | 34.8 | 1.8 | -5.0 | 2.3 | -8.1
Cc1cc(-c2ccccc2)nc(N/N=C/c2ccccc2)n1 | -11.1 | 8.4 | 2.7 | 0.5 | 15.3 | 13.8
CCc1nc(SCc2ccc(OCC(C)C)cc2)n[nH]1 | -19.9 | 8.3 | 1.3 | 0.1 | 14.4 | 4.0
CSc1ccccc1NC(=O)C1=CC(c2cccs2)=NS(=O)(=O)N1C | 4.1 | 19.3 | 2.0 | -7.4 | 23.1 | 5.1
CC1=C(C(=O)N2CCOCC2)CC(CC(=O)NCc2cccc3ccccc23)C(=O)N1Cc1ccccc1 (centres undefined) | 4.8 | . | . | . | . | .
CC(C)CNS(=O)(=O)c1ccc(S(=O)(=O)N2CCCN(Cc3ccccc3)C2)cc1 | -3.3 | 2.0 | 2.5 | 12.7* | -2.4 | 2.9
COc1ccc(C(=O)NCC(=O)OCC(=O)NCc2ccc3c(c2)OCO3)cc1 | -1.9 | . | 0.5 | 0.6 | -1.8 | 4.2
COc1ccc(NS(=O)(=O)c2ccc(-n3nnc4ccccc43)c([N+](=O)[O-])c2)cc1 | -14.5 | 26.2 | 4.3 | 4.2 | -0.8 | -3.1
CCc1ccc(NC(=O)Nc2ccc3c(c2)N(C)C(=O)CS3)cc1 | -5.4 | -3.7 | 5.2 | 3.9 | 26.4 | -5.8
O=C(NC(=S)Nc1ccc(-c2ccccc2)cc1)c1ccccc1 | 3.1 | . | . | 3.3 | . | .
Cc1ccc(-c2nc3ncccc3o2)cc1NC(=O)c1ccc2c(c1)OCO2 | -0.5 | . | . | 4.2 | . | .
COc1ccc(OC)c(/C=C/c2ccnc3ccccc23)c1 | 2.6 | . | . | -1.0 | . | .
C[C@]12CC[C@@H]3c4ccc(O)cc4CC[C@H]3[C@@H]1CC[C@@H]2O | 2.9 | 5.9 | -0.3 | -1.1 | 0.2 | 10.4
CC(NS(=O)(=O)c1cc2c3c(c1)CCN3C(=O)CC2)c1ccccc1 (centres undefined) | 4.0 | . | . | . | . | .
O=C(Nc1cccnc1)c1sc(Nc2ccccc2)nc1-c1ccccc1 | 65.3* | 26.1 | 1.9 | 27.1* | 39.9 | -12.0
CSc1nc2ccccc2n1CC(=O)Nc1ccccc1 | -3.8 | 23.3 | -1.0 | 0.9 | 0.2 | 10.0
Cc1ccc(NC(=O)c2nc[nH]c2C(=O)NCCCNC(=O)c2[nH]cnc2C(=O)Nc2ccc(C)cc2)cc1 | 66.4* | . | 2.4 | 7.2 | -1.8 | 7.7
Cn1c(=O)n(CCOc2ccccc2Cl)c2ccccc21 | 2.1 | 20.5 | -0.5 | -6.0 | 58.7* | -6.4
CCOc1ccc(NC(=O)CN(C)C(=O)c2sc3ccccc3c2Cl)cc1OCC | -3.9 | 3.0 | 1.5 | -3.2 | 4.0 | -0.2
O=C1Nc2ccccc2O/C1=C\c1c(F)cccc1Cl | -8.1 | 9.7 | 4.6 | 3.2 | 49.1* | -0.8
Cc1ccc(C2OCC(C)([N+](=O)[O-])CO2)cc1 (centres undefined) | -4.3 | . | . | -1.3 | . | .
CCOc1cc(S(=O)(=O)NCCN2CCOCC2)c(C)cc1C | -4.9 | 16.5 | -0.4 | 10.8* | -1.1 | -0.4
SMILES | H9c2 protect | AI-2 QS mod | NTR1 ag | NR3A LBD binder | AHR activator | Mot1-301 SUMO
O=C(COC(=O)c1cc([N+](=O)[O-])ccc1N1CCOCC1)NCCc1ccccc1 | 4.1 | 21.2 | -0.6 | 15.9* | 1.9 | 5.0
O=C(N/N=C/c1ccccc1)c1cc(-c2ccc3c(c2)OCO3)n[nH]1 | 1.6 | 5.0 | -1.3 | 26.2* | 88.4* | 31.8
CCCCN1C(=O)C2(NNc3ccccc3O2)c2ccccc21 (centres undefined) | -7.6 | 4.7 | 0.2 | 0.6 | 69.0* | -14.1
O=C(CCCN1C(=O)/C(=C\c2cccs2)SC1=S)Nc1cc([N+](=O)[O-])ccc1O | -13.2 | -0.9 | 1.5 | 23.4* | 3.2 | -14.0
CN1c2ccccc2Sc2cc(N)ccc21 | -2.2 | 12.4 | 0.8 | 0.3 | 62.1* | 44.3
CCOC(CNC(=O)CN1C(=O)COc2ccc(S(=O)(=O)N3CCCC3)cc21)OCC | 0.1 | 18.7 | 0.4 | 2.9 | -2.3 | .
COc1ccc(S(=O)(=O)N(C)c2ccc(C(=O)N3CCC(C(N)=O)CC3)cc2)cc1OC | -4.0 | 24.3 | -0.6 | 3.9 | -0.9 | 345.1*
Cc1ccc(S(=O)(=O)N2CCC(C(=O)N3CCc4ccccc43)CC2)cc1C | 7.0 | . | 2.9 | 1.7 | . | .
COc1ccccc1NC(=O)COc1ccccc1C(=O)Nc1ccccc1 | 0.0 | 44.2 | 2.7 | -1.6 | 29.0 | -14.0
CCC(=O)N1CCCC1(C)C(=O)Nc1ccc(C)c(C)c1 (centres undefined) | -2.9 | . | . | . | . | .
COc1cc([N+](=O)[O-])ccc1-c1ccc(/C=N/NC(=O)c2ccccc2O)o1 | . | 22.6 | . | . | . | .
C[C@H](CO)N1C[C@H](C)[C@@H](CN(C)S(=O)(=O)c2ccccc2F)Oc2ncc(Br)cc2C1=O | -11.7 | . | . | . | . | .
N#CCSc1nnc(COc2ccc3ccccc3c2)o1 | -2.6 | 31.2 | -0.9 | 15.0* | -0.1 | -9.6
CCOc1ccccc1NC(=O)NC(=O)N(C)S(=O)(=O)c1ccc(C)cc1 | -3.7 | 43.2 | 9.0 | -1.6 | 64.0* | 14.8
COc1cccc(CNc2ccc(Br)cn2)c1O | -13.9 | 25.4 | 1.1 | 1.0 | 8.0 | 136.3
COc1ccc(/C=N\NS(=O)(=O)c2ccc(Cl)cc2)cc1COc1ccccc1[N+](=O)[O-] | -14.9 | 26.0 | 1.4 | 23.6* | 3.9 | 1.6
CCN(CC)CCCN(Cc1cc2cc3c(cc2[nH]c1=O)OCO3)C(=S)NCCCN(C)C | 4.8 | 13.4 | -0.6 | -2.2 | 1.1 | 879.8*
COc1cccc(CNc2ccc(S(N)(=O)=O)cc2)c1OCc1ccccc1F | -7.7 | -2.1 | -1.8 | 2.3 | 48.3* | -5.4
CC1(C)Nc2ccccc2N(CCC(=O)N2CCOCC2)C1=O | 8.0 | 13.7 | -0.5 | 12.5* | -0.6 | 4.2
Cc1cccc(NC(=O)Cc2nc(-c3c[nH]c(C(=O)N4CCCC4)c3)cs2)c1 | 9.5 | . | 7.9 | -1.3 | . | .
COc1ccc(S(=O)(=O)N(C)C[C@H]2Oc3c(NC(=O)c4ccncc4)cccc3C(=O)N([C@H](C)CO)C[C@@H]2C)cc1 | 16.7 | . | 1.2 | 1.4 | -0.2 | -9.2
Oc1ccccc1-c1cc(-c2cccc(F)c2)n[nH]1 | -22.4 | 8.9 | 18.7 | 8.2 | 72.3* | 1.4
Cc1ccc(-c2n[nH]c(=O)c3ccccc23)cc1S(=O)(=O)N(C)C | 26.5 | 15.7 | -0.2 | -0.9 | 8.9 | 7.4
O=C(Nc1ccc(NC(=S)NC(=O)c2ccco2)cc1)c1ccccc1 | 3.5 | 36.6 | 4.4 | 15.1* | 0.5 | -2.1
CC(C)(C)c1ccc(-c2nnc(SC3CCOC3=O)n2Cc2ccccc2)cc1 (centres undefined) | -6.2 | -2.3 | 22.5 | 13.1* | 0.8 | 7.2

Screening results as filed in PubChem BioAssay.
